Reference: PubChem BioAssay AID1159580 (chemical genetic matrix, 2015)
Out of some 5,500 compounds screened, about 2,000 (36%) were called active. Another 18% or so got no clear call; they are omitted. Cut-off read from the data, not from the text of the source: active = normalized growth mostly below about 0.91 (no sharp cut-off); inconclusive = no clear call, values can overlap the other calls; inactive = mostly above about 0.92. This is one part of the list.

Assay: chemical genetic growth profiling, strain panel (AID 1159580);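 note: tested at 20 µM; growth read once vehicle control cultures reached saturation at 30 °C; 1 = growth at the plate median or of vehicle wells; lower values mean less growth of the strain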
Conditions: S. cerevisiae deletion strains, growth OD
[1] = locus YAL040C, strain CLN3, active compounds read low
[2] = locus YCL061C, strain MRC1 (second series), active compounds read low
[3] = locus YDR363W, strain ESC2, active compounds read low
[4] = locus YER002W, strain NOP16, active compounds read low
[5] = locus YGR078C, strain PAC10, active compounds read low
[6] = locus YNL175C, strain NOP13, active compounds read low
[7] = locus YNL197C, strain WHI3, active compounds read low
[8] = locus YNL224C, strain SQS1, active compounds read low
[9] = locus YNL322C, strain KRE1, active compounds read low
[10] = locus YOR083W, strain WHI5 (second series), active compounds read low
[11] = locus YPL055C, strain LGE1, active compounds read low

Measured: normalized growth

COc1cc(CC(=O)O)ccc1O
inactive: locus YAL013W, strain DEP1, active compounds read low 1 | [1] 1.07 | [2] 0.989 | locus YDR150W, strain NUM1, active compounds read low 0.992 | [3] 0.982 | [4] 0.97 | [5] 0.986 | locus YMR307W, strain GAS1, active compounds read low 1.01 | [6] 0.967 | [7] 0.977 | [8] 0.985 | [9] 0.987 | [10] 0.942 | [11] 0.995 | locus YPL241C, strain CIN2, active compounds read low 0.991

COc1cc(C(O)CO)ccc1O (stereo not drawn)
inactive: [1] 0.993 | [2] 0.985 | [3] 0.995 | [4] 0.988 | [5] 0.982 | locus YNL128W, strain TEP1, active compounds read low 0.991 | locus YNL153C, strain GIM3, active compounds read low 1.04 | [6] 0.998 | [7] 1 | [8] 0.988 | [9] 0.992 | [10] 1.08 | [11] 0.968
